GPR151 ag = activators of human GPR151, primary screen, cell-based, PathHunter beta-arrestin, luminescence | G-protein coupled receptor 151 (Homo sapiens), Q8TDV0 | PathHunter beta-arrestin GPR151 cells | activation, % at 11.2 µM | actives 1% (n = 650,000) | AID 1508602, 2020; in the data active = activation above about 4.9%
Target sequence (Q8TDV0 whole entry, looked up): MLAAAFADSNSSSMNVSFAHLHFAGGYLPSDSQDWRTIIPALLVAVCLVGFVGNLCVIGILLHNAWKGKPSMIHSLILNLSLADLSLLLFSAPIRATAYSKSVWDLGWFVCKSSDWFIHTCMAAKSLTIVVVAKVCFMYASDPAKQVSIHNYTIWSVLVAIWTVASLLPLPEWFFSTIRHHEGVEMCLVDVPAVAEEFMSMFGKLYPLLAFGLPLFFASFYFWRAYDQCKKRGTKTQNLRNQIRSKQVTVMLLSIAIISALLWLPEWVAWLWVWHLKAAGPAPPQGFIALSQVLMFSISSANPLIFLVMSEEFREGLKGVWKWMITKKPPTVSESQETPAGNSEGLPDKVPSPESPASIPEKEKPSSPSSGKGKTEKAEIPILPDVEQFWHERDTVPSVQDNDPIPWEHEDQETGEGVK
FBW7 act = FBW7 E3 ligase activators, primary screen, biochemical, AlphaScreen, human; F-box/WD repeat-containing protein 7 (Homo sapiens), Q969H0; AlphaScreen FBW7–phospho-cyclin E peptide binding, activator screen; normalized activity (activation), % at 26.1 µM; actives 0.13% (n = 650,000); in the data active = normalized activity above about 1.9%;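 also: purified mutant Fbw7 with reduced substrate affinity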
MITF primary = MITF inhibitors, primary screen, biochemical, AlphaScreen, human. AlphaScreen MITF homodimerization, bead proximity signal. actives 0.91% (n = 650,000). inhibition, % at 2.6 µM; in the data active = inhibition above about 50%
TEAD-YAP block = TEAD-YAP interaction inhibition, primary screen, TEAD-YAP interaction inhibitor project, luminescence, HEK-TIYL cells; TEAD-Gal4/YAP UAS-luciferase luminescence; actives 1.4% (n = 640,000); AID 1259422, 2018; inhibition, % at 9.12 µM; in the data active = inhibition above about 32%
MITF confirm = MITF inhibitors, retest of hits, confirmation, biochemical, AlphaScreen, triplicate. shares compounds with MITF primary. AlphaScreen MITF homodimerization, biotin/His-MITF beads. inhibition, % at 2.6 µM. actives 16% (n = 4,700). AID 1259372, 2018;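 active = inhibition above a cutoff derived from the DMSO control wells, cut at about 28% in these data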;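 also: inhibitors lower the bead chemiluminescence by keeping MITF from dimerizing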
AlphaScreen DR = AlphaScreen optical interference compounds, dose response, counter-screen, biochemical, HTS; shares compounds with MITF primary; AlphaScreen optical interference counterscreen, cell-free; IC50, µM; actives 6% (n = 480); AID 1259373, 2018; call rule not given here
AS interf ctr = AlphaScreen optical interference compounds, counter-screen for MITF inhibitor project, biochemical, triplicate | actives 7.6% (n = 4,700) | LysRS AlphaScreen counterscreen, signal interference | inhibition, % at 2.6 µM | shares compounds with MITF primary;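 active = inhibition above a cutoff derived from the DMSO control wells, cut at about 30% in these data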
Numbers stand for hits; 0 = inactive; - = not tested or not shown. Only some compounds are listed: those with a hit (about 3.5% of all), similar ones and a draw of the others.

SMILES | GPR151 ag | FBW7 act | MITF primary | TEAD-YAP block | MITF confirm | AS interf ctr | others
Cc1ccc(CN2CCN(C(=O)c3ccccc3F)CC2)cc1 | 0 | 0 | 0 | 0 | - | -
COC(=O)c1ccc(C(=O)O/N=C(\N)c2ccc(C)n2C)cc1 | 0 | 0 | 0 | 0 | - | -
O=[N+]([O-])c1ccccc1OCCNC1CCCC1 | 0 | 0 | 52.0 | 0 | 0 | 0
O=C1N[C@@H](Cc2cnc[nH]2)C(=O)N2CCN(Cc3ccc(CN4CCCCC4)s3)C[C@H]12 | 0 | 0 | 0 | 0 | - | -
CCOC(CNC(=O)C(C)N1C(=O)CC(C)(C)Sc2ccccc21)OCC (stereo not drawn) | 0 | 0 | 0 | 0 | - | -
O=c1oc(-c2nccc3ccccc23)nn1CCN1CCCCC1 | 0 | 0 | 0 | 0 | - | -
COc1ccc(-c2nnc3n2N=C(c2ccc(F)cc2)CS3)cc1 | 0 | 0 | 0 | 0 | - | -
CCOc1ccc(NC(=O)CNC(=O)Cn2cnc3ccccc3c2=O)cc1 | 0 | 0 | 0 | 0 | - | -
CCn1c2ccccc2c2cc(NC(=O)c3ccc(F)cc3)ccc21 | 0 | 0 | 0 | 0 | - | -
Cc1ccc(N(CC(=O)NC(C(C)C)C(C)C)S(C)(=O)=O)cc1C | 0 | 0 | 68.4 | 0 | 0 | 0
O=C(CN1CCN(Cc2cn3ccccc3n2)CC1)c1ccco1 | 0 | 0 | 53.5 | 0 | 0 | 0
Cc1ccc(-c2nnc(Nc3ccc(O)cc3)c3ccccc23)cc1S(=O)(=O)NCc1ccccn1 | 0 | 0 | 0 | 0 | - | -
Cc1[nH]c(=O)[nH]c1C(=O)CCCCC(=O)OCC(=O)Nc1ccccc1C#N | 0 | 0 | 112.9 | 0 | 98.5 | 75.8
O=C(c1ccco1)N1CCN(c2ccc([N+](=O)[O-])c(N3CCCCC3)c2)CC1 | 0 | 0 | 0 | 0 | - | -
O=[N+]([O-])c1ccc(COc2ccccc2Cl)cc1 | 0 | 0 | 0 | 0 | - | -
N#C/C(=C\c1c[nH]c2ccccc12)C(=O)NCCc1ccccc1 | 0 | 0 | 0 | 0 | - | -
CCN(CC)C(=O)CN1CCN(c2ncccn2)CC1 | 0 | 0 | 55.6 | 0 | 0 | 0
Cc1ccn2c(-c3csc(Nc4ccc(S(N)(=O)=O)cc4)n3)c(C)nc2c1 | 0 | 0 | 0 | 0 | - | -
O=Cc1ccc(OCC(=O)N2CCc3ccccc32)cc1 | 0 | 0 | 0 | 0 | - | -
Fc1ccccc1CN1CCN(Cc2ccccc2C(F)(F)F)CC1 | 0 | 0 | 65 | 0 | 0 | 0
CN(C)CCN(C)Cc1ccc(F)c(F)c1 | 0 | 0 | 51 | 0 | 0 | 0
O=S(=O)(c1cccc(S(=O)(=O)N2CCN(Cc3ccccc3)CC2)c1)N1CCCC1 | 0 | 0 | 53 | 0 | 0 | 0
Cc1cc(C)cc(-n2c(SCC(=O)Nc3nccs3)nnc2-c2cccnc2)c1 | 0 | 0 | 58 | 0 | 0 | 0
COc1cccc2sc(N3CCN(c4nc5ccccc5s4)CC3)nc12 | 0 | 0 | 0 | 0 | - | -
CC(C(=O)N1CCN(Cc2ccccc2)CC1)N(c1ccc(Cl)cc1)S(C)(=O)=O (stereo not drawn) | 0 | 0 | 83 | 0 | 0 | 0
SMILES | GPR151 ag | FBW7 act | MITF primary | TEAD-YAP block | MITF confirm | AS interf ctr | others
COc1ccc(C[C@@H](N)c2nc3ccc(-c4ccncc4)cc3[nH]2)cc1 | 0 | 0 | 0 | 0 | - | -
CN(C)CCNC(=S)N1CCN(S(=O)(=O)c2ccccc2[N+](=O)[O-])CC1 | 0 | 0 | 73 | 0 | 0 | 0
CCNc1cc(C)nc(N2CCN(C(=O)c3c(F)cccc3Cl)CC2)n1 | 0 | 0 | 0 | 0 | - | -
CC(CO)NC(=O)c1cc2ccccc2oc1=O (stereo not drawn) | 0 | 0 | 0 | 0 | - | -
Cc1ccc2c(c1)-c1c(cnn1CC(=O)Nc1cccnc1Cl)CO2 | 0 | 0 | 0 | 0 | - | -
Brc1ccc(CN2CCN(Cc3ccco3)CC2)cc1 | 0 | 0 | 86.0 | 0 | 0 | 0
Cc1cc(C)n(C(=O)C(C)Oc2ccc(Cl)cc2C)n1 (stereo not drawn) | 0 | 0 | 0 | 0 | - | -
CC(=O)c1ccc(-n2c(-c3cc(-c4ccco4)[nH]n3)n[nH]c2=S)cc1 | 0 | 0 | 61 | 0 | 0 | 37
COc1cc(Br)cc2c1OC(c1ccc3c(c1)OCO3)C([N+](=O)[O-])=C2 (stereo not drawn) | 0 | 0 | 0 | 0 | - | -
C=CCc1cc(Cl)ccc1OCCOCCNCCOC | 0 | 0 | 56.5 | 0 | 41.8 | 0 | AlphaScreen DR=0
N#Cc1ccccc1NC(=O)CN1CCN(Cc2ccccc2)CC1 | 0 | 0 | 60 | 0 | 0 | 0
COc1cc(C(C)=O)ccc1OCCOCCN1CCN(Cc2ccccc2)CC1 | 0 | 0 | 87 | 0 | 0 | 0
COc1ccccc1CN1CCN(S(=O)(=O)c2ccccc2)CC1 | 0 | 0 | 63.2 | 0 | 0 | 0
Cc1cccc(-n2c(CNC(=O)c3ccco3)nnc2SCC(=O)N2N=C(c3cccs3)CC2c2ccc(F)cc2)c1 (stereo not drawn) | 0 | 0 | 0 | 0 | - | -
O=C(O)CNC(=O)CC1S/C(=N/N=C2\CSC(=O)N2)NC1=O (stereo not drawn) | 0 | 0 | 88 | 0 | 80 | 100
Cc1ccc(-n2nc3cc(C)c(NC(=O)c4ccc([N+](=O)[O-])cc4Cl)cc3n2)cc1 | 0 | 0 | 0 | 0 | - | -
Cc1ccccc1N1C(=O)c2cccc3c(N4CCOCC4)ccc(c23)C1=O | 0 | 0 | 0 | 0 | - | -
O=C1N[C@H](Cc2ccc(O)cc2)C(=O)N2CCN(C(=O)NC3CCCCC3)C[C@H]12 | 0 | 0 | 76.4 | 0 | 70.0 | 0 | AlphaScreen DR=0
Cc1cc(C)c(OCCOCCNCCN)c(C)c1 | 0 | 0 | 70 | 0 | 0 | 0
CSc1nnc(C(C)(C)C)c(=O)n1/N=C/c1ccccc1[N+](=O)[O-] | 0 | 0 | 0 | 0 | - | -
CCOC(=O)N1CCN(CC(=O)N2c3ccccc3CC2C)CC1 (stereo not drawn) | 0 | 0 | 66.8 | 0 | 0 | 0
O=C(Cc1cn2ccsc2n1)N/N=C/c1ccc([N+](=O)[O-])o1 | 0 | 0 | 69.9 | 0 | 92.4 | 40.5
O=C(c1cn(CC(=O)N2CCCCCC2)c2ccccc12)C1CC1 | 0 | 0 | 0 | 0 | - | -
O=C(Nc1ccncc1)c1cccs1 | 0 | 0 | 0 | 0 | - | -
O=C(c1ccncc1)N1CCN(C2CCCCCC2)CC1 | 0 | 0 | 82 | 0 | 0 | 0
SMILES | GPR151 ag | FBW7 act | MITF primary | TEAD-YAP block | MITF confirm | AS interf ctr | others
Cc1ccc(NC(=O)COC(=O)c2cc[n+]([O-])cc2)cc1C | 0 | 0 | 77 | 0 | 0 | 0
Oc1ccc(Cn2cnc3ccccc32)c2cccnc12 | 0 | 0 | 95 | 51 | 96 | 101
O=C(COc1ccc(Br)cc1Cl)N1CCCCC1 | 0 | 0 | 0 | 0 | - | -
COc1cc(/C=N/NC(=O)COc2ccc(Cl)cc2Cl)ccc1O | 0 | 0 | 0 | 0 | - | -
O=C1NC(=O)C(CCCc2ccccc2)(C2CCN(C(=O)Cc3cccc(F)c3)CC2)N1 (stereo not drawn) | 0 | 0 | 51 | 0 | 0 | 0
COC1(OC)N=C(N)C2(C#N)C(c3ccc(NC(C)=O)cc3)C12C#N (stereo not drawn) | 0 | 0 | 51 | 0 | 0 | 0
CCN(CC)CCCNC(=O)c1[nH]c(C)c(C(=O)NC2CCCCC2)c1C | 0 | 0 | 90 | 0 | 0 | 0

Screens as filed in PubChem BioAssay.
